Measured values: PubChem BioAssay

Test system: Lefty1
Assay: Lefty1 protein binding to printed compounds – biochemical, small-molecule microarray, 635/667 nm fluorescence, primary screen (AID 1139)
Settings: fluorescence 635/667, higher = more signal

Row | Structure (SMILES) | composite z-score
1 | Cc1ccc(N2C(=O)c3ccccc3[C@](C)(C(=O)O)[C@@H]2c2ccc(CO)cc2)nc1 | -1.28
2 | C[C@@H]1CC[C@H]2C(=O)N3[C@@H](CC[C@@H](C)[C@@H]3c3cccc(N4CCOCC4)c3)C(=O)N2[C@H]1c1cccc(N2CCOCC2)c1 | 1.47
3 | Cc1ccc(S[C@]2(C(=O)NCCN3CCOCC3)CC(=O)N(C3Cc4ccccc4C3)[C@@H]2c2ccc(CO)cc2I)cc1 | -1.21
4 | N#Cc1ccc(NN2C(C(O)c3ccc(I)cc3)C=CC3C(=O)N(c4ccccc4)C(=O)C32)cc1 (stereo not given) | -0.491
5 | CCOC(=O)[C@H]1C/C=C/C[C@H](C(=O)OCC)C(=O)O[C@H]2[C@@H](OC)O[C@H](CO)[C@@H](OC(=O)Nc3ccc(Br)cc3)[C@@H]2OC1=O | 0.588
6 | C[C@@H]1C=CCC(=O)OC[C@H]2O[C@@H](C=C[C@@H]2O)[C@H](C)C=CCC(=O)OC[C@H]2O[C@H]1C=C[C@@H]2O | 1.75
7 | CO[C@@H]1COC(=O)[C@H](C)NC(=O)CC=C[C@@H](C)[C@H](NS(=O)(=O)c2ccc(C)cc2)COC(=O)CC=C[C@@H]1C | -0.0101
8 | C=C(CCCC)/C(=C/C[C@@H](OC(=O)c1ccncc1)c1cccc(OCCO)c1)c1cc(C(=O)OC)ccc1OC | 0.959
9 | [N-]=[N+]=NCc1ccccc1C[C@]1(C(N)=O)N=C(c2ccc(OCCCO)cc2)O[C@H]1c1ccccc1CN=[N+]=[N-] | -0.621
10 | CCCCO[C@H]1C[C@H]2C(Br)=C[C@@]1(CO)C(=O)[C@]21CO1 | 0.641
11 | CC(C)N1CC=CC23O[C@@H]4/C=C\CCCOC(=O)C4[C@H]2C(=O)N(CCCCCO)[C@@H]3C1=O (stereo not given in full) | -1.52
12 | CO[C@@H]1COC(=O)[C@H](C)NC(=O)CC=C[C@@H](C)[C@H](OC)COC(=O)[C@H](C)NC(=O)CC=C[C@H]1C | 0.59
13 | CCOC(=O)C[C@H]1[C@H](OC(=O)Cc2ccc3c(c2)OCO3)[C@@H](NC(=O)c2ccc3ccccc3c2)c2cc(OCCCO)ccc2N1C(=O)Cc1ccc(OC)cc1 | 0.55
14 | CCCN1C(=O)[C@@]2(CCS(=O)(=O)c3ccccc3)N=C(c3ccc(OCCCO)cc3)O[C@H]2c2ccccc21 | 0.78
15 | CCCC[C@@H]1C[C@H]1[C@@H](NC(=O)c1cccs1)c1ccc(Cl)cc1 | -1.58
16 | C[C@H]1COC(=O)[C@@H]2CCCN2C(=O)[C@@H](C)COC(=O)[C@@H]2CCCN2C1=O | 0.308
17 | [N-]=[N+]=NCc1ccccc1C[C@@]1(C(=O)O)N=C(c2ccc(OCCCO)cc2)O[C@@H]1c1ccccc1N=[N+]=[N-] | 0.42
18 | O=C1C2C=CC(C(O)C(c3ccccc3)c3ccccc3)N(Nc3ccc([N+](=O)[O-])cc3)C2C(=O)N1c1ccccc1 (stereo not given) | 0.35
19 | CO[C@H]1COC(=O)[C@H](CCSC)NC(=O)CC=C[C@@H](C)COC(=O)[C@@H](OCc2ccccc2)C=C[C@@H]1C | 1.63
20 | CCC(=O)[C@]12O[C@@]3([C@@H]4C(=O)OCC[C@@H]41)N(Cc1ccccc1)C(C)=C(C(=O)OC)[C@@H](c1ccccc1)N3C2=O | 0.197
21 | COC(=O)[C@@]1(Cc2ccc(OC)cc2)[C@H]2c3cc(C(=O)N(C)C)n(CCc4ccc(OC)c(Br)c4)c3C[C@H]2CN1C(=O)c1ccccc1 | -0.545
22 | C#CCCCON=C1C[C@@H](O)[C@@H](O)[C@@H]2[C@@H]3C(=O)N(Cc4ccc5c(c4)OCO5)C(=O)[C@@H]3CC[C@H]12 | 1.59
23 | COC(=O)c1c(CC[C@@H](CO)NC(=O)N[C@H](Cn2cc(-c3cncn3C)nn2)C(C)C)oc(C(C)=O)c1C(=O)OC | 0.999
24 | CCOC(=O)C1=CC[C@@H](c2ccc(-c3ccc(OCc4ccccc4)cc3)c(OC)c2)N(S(=O)(=O)c2ccc(C)cc2)[C@H]1c1ccccc1 | 0.329

Test system: wheat germ agglutinin (Triticum aestivum), Alexa647-labelled
Assay: Alexa647-WGA lectin binding to printed small molecules – biochemical, small-molecule microarray, 635/667 nm fluorescence, artefact control for SMM control-protein annotation, profiling panel (AID 1140);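 note: score merges 667 nm feature emission with signal to noise over triplicate slides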
Settings: WGA-A647 binding, 635 nm fluorescence, higher = more signal

Row | Structure (SMILES) | composite z-score
25 | Cc1ccc(S[C@]2(C(=O)NCCCN(C)C)CC(=O)N(C3CCCCC3)[C@@H]2c2ccc(CO)cc2I)cc1 | -1.54
26 | O=C1C2C=CC(C(O)C#Cc3ccccc3)N(Nc3ccccc3)C2C(=O)N1c1ccccc1 (stereo not given) | 1.23
27 | O=C1NC(=O)C2C1C=CC(C(O)C=Cc1ccc([N+](=O)[O-])cc1)N2Nc1ccccn1 (stereo not given) | 0.551
28 | Cc1ccc(S(=O)(=O)N[C@H]2COC(=O)CC=C[C@H](C)COC(=O)N[C@@H](C)C(=O)CC=C[C@@H]2C)cc1 | -0.557
29 | Cc1ccc(N2C(=O)c3ccccc3[C@](C)(C(=O)NCC(C)C)[C@@H]2c2ccc(CO)cc2)nc1 | 0.0574
30 | O=C1C2C=CC(C(O)c3ccccc3)N(n3cnnc3)C2C(=O)N1Cc1ccccc1 (stereo not given) | -0.164
31 | COc1cc([C@@H]2N[C@H](C(=O)O)Cc3c2[nH]c2ccccc32)cc(OC)c1OC | 0.373
32 | C=CCNC(=O)[C@H]1[C@@H]2C(=O)O[C@@H](c3ccccc3)[C@@H](c3ccccc3)N2[C@@H](c2ccc(O)cc2)[C@]12C(=O)Nc1ccc(C#CCNC(N)=O)cc12 | -0.52
33 | CCC#CCN(Cc1ccccc1Br)[C@H](/C=C/c1ccccc1)[C@@H](O)Cc1ccccc1 | -0.518
34 | CCCC=C(CCC)[C@@H](NC(=O)c1ccccc1)c1ccccc1 | -0.677
35 | CO[C@H]1O[C@H](CO)[C@@H](OC(=O)CCc2ccccc2)[C@@H]2OC(=O)[C@H](Cc3cccc(Br)c3)C/C=C/C[C@@H](Cc3cccc(Br)c3)C(=O)O[C@@H]12 | 0.978
36 | C=CCC(OC(C)=O)[C@@H]1[C@@H](N(Cc2cccc3ccccc23)C(=O)c2ccc(C)cc2)c2cc(OCCCO)ccc2N1C(=O)c1ccc(-c2ccccc2)cc1 (stereo not given in full) | -0.285
37 | Cc1ccc(N2C(=O)c3ccccc3[C@](C)(C(=O)O)[C@@H]2c2ccc(CO)cc2)nc1 | -0.576
38 | C[C@@H]1CC[C@H]2C(=O)N3[C@@H](CC[C@@H](C)[C@@H]3c3cccc(N4CCOCC4)c3)C(=O)N2[C@H]1c1cccc(N2CCOCC2)c1 | 0.964
39 | Cc1ccc(S[C@]2(C(=O)NCCN3CCOCC3)CC(=O)N(C3Cc4ccccc4C3)[C@@H]2c2ccc(CO)cc2I)cc1 | 1.01
40 | N#Cc1ccc(NN2C(C(O)c3ccc(I)cc3)C=CC3C(=O)N(c4ccccc4)C(=O)C32)cc1 (stereo not given) | 1.3
41 | CCOC(=O)[C@H]1C/C=C/C[C@H](C(=O)OCC)C(=O)O[C@H]2[C@@H](OC)O[C@H](CO)[C@@H](OC(=O)Nc3ccc(Br)cc3)[C@@H]2OC1=O | 1.21
42 | C[C@@H]1C=CCC(=O)OC[C@H]2O[C@@H](C=C[C@@H]2O)[C@H](C)C=CCC(=O)OC[C@H]2O[C@H]1C=C[C@@H]2O | -0.312

Row | Structure (SMILES) | composite z-score
43 | CO[C@@H]1COC(=O)[C@H](C)NC(=O)CC=C[C@@H](C)[C@H](NS(=O)(=O)c2ccc(C)cc2)COC(=O)CC=C[C@@H]1C | -0.872
44 | C=C(CCCC)/C(=C/C[C@@H](OC(=O)c1ccncc1)c1cccc(OCCO)c1)c1cc(C(=O)OC)ccc1OC | 1.09
45 | [N-]=[N+]=NCc1ccccc1C[C@]1(C(N)=O)N=C(c2ccc(OCCCO)cc2)O[C@H]1c1ccccc1CN=[N+]=[N-] | 1.32
46 | CCCCO[C@H]1C[C@H]2C(Br)=C[C@@]1(CO)C(=O)[C@]21CO1 | -0.283
47 | CC(C)N1CC=CC23O[C@@H]4/C=C\CCCOC(=O)C4[C@H]2C(=O)N(CCCCCO)[C@@H]3C1=O (stereo not given in full) | -1.78
48 | CO[C@@H]1COC(=O)[C@H](C)NC(=O)CC=C[C@@H](C)[C@H](OC)COC(=O)[C@H](C)NC(=O)CC=C[C@H]1C | 0.222
49 | CCOC(=O)C[C@H]1[C@H](OC(=O)Cc2ccc3c(c2)OCO3)[C@@H](NC(=O)c2ccc3ccccc3c2)c2cc(OCCCO)ccc2N1C(=O)Cc1ccc(OC)cc1 | 0.353
50 | CCCN1C(=O)[C@@]2(CCS(=O)(=O)c3ccccc3)N=C(c3ccc(OCCCO)cc3)O[C@H]2c2ccccc21 | 0.46
51 | CCCC[C@@H]1C[C@H]1[C@@H](NC(=O)c1cccs1)c1ccc(Cl)cc1 | -0.746
52 | C[C@H]1COC(=O)[C@@H]2CCCN2C(=O)[C@@H](C)COC(=O)[C@@H]2CCCN2C1=O | -0.468
53 | [N-]=[N+]=NCc1ccccc1C[C@@]1(C(=O)O)N=C(c2ccc(OCCCO)cc2)O[C@@H]1c1ccccc1N=[N+]=[N-] | 0.415
54 | O=C1C2C=CC(C(O)C(c3ccccc3)c3ccccc3)N(Nc3ccc([N+](=O)[O-])cc3)C2C(=O)N1c1ccccc1 (stereo not given) | 1.28
55 | CO[C@H]1COC(=O)[C@H](CCSC)NC(=O)CC=C[C@@H](C)COC(=O)[C@@H](OCc2ccccc2)C=C[C@@H]1C | -1.02
56 | CCC(=O)[C@]12O[C@@]3([C@@H]4C(=O)OCC[C@@H]41)N(Cc1ccccc1)C(C)=C(C(=O)OC)[C@@H](c1ccccc1)N3C2=O | -0.803
57 | COC(=O)[C@@]1(Cc2ccc(OC)cc2)[C@H]2c3cc(C(=O)N(C)C)n(CCc4ccc(OC)c(Br)c4)c3C[C@H]2CN1C(=O)c1ccccc1 | 1.37
58 | C#CCCCON=C1C[C@@H](O)[C@@H](O)[C@@H]2[C@@H]3C(=O)N(Cc4ccc5c(c4)OCO5)C(=O)[C@@H]3CC[C@H]12 | -0.142
59 | COC(=O)c1c(CC[C@@H](CO)NC(=O)N[C@H](Cn2cc(-c3cncn3C)nn2)C(C)C)oc(C(C)=O)c1C(=O)OC | -0.0889
60 | CCOC(=O)C1=CC[C@@H](c2ccc(-c3ccc(OCc4ccccc4)cc3)c(OC)c2)N(S(=O)(=O)c2ccc(C)cc2)[C@H]1c1ccccc1 | 1.05
